Laboratory results taken from PubChem BioAssay (NCI).
About 83,000 compounds went through this panel and 20% of them were active in at least one assay; those are over-represented in the sample as a whole.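 Step 1: grow cells in 96-well plates. Step 2: add test compound at a single concentration. Step 3: incubate 48 h. Step 4: record percent growth.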 Values without a mark were called inactive. Calls of active or inactive are those of the source. Rule for the calls: active = growth percent below 10; inactive = the rest.

Assays:
Assay in all cases: NCI-60 one-dose screen, 48 h (100 = growth as untreated, 0 = no growth, -100 = all killed)
Conditions in all cases: 10 µM unless noted
[1] = system: SK-MEL-2 melanoma
[2] = system: EKVX NSCLC
[3] = system: SN12C renal
[4] = system: UO-31 renal
[5] = system: TK-10 renal
[6] = system: ACHN renal
[7] = system: A498 renal
[8] = system: CCRF-CEM leukemia
[9] = system: MOLT-4 leukemia
[10] = system: SR leukemia
[11] = system: RPMI-8226 leukemia
[12] = system: OVCAR-8 ovarian
[13] = system: OVCAR-5 ovarian
[14] = system: OVCAR-4 ovarian
[15] = system: SK-OV-3 ovarian
[16] = system: OVCAR-3 ovarian
[17] = system: HS 578T breast
[18] = system: NCI/ADR-RES ovarian
[19] = system: T-47D breast
[20] = system: IGROV1 ovarian

SMILES | growth [1] | growth [2] [%] | growth [3] | growth [4] | growth [5] | growth [6] | growth [7] | growth [8] | growth [9] | growth [10] | growth [11] | growth [12] | growth [13] [%] | growth [14] | growth [15] | growth [16] | growth [17] | growth [18] | growth [19] | growth [20] [%]
C=C(C)[C@@H]1CC[C@]2(C(=O)O)CC[C@]3(C)[C@H](CC[C@@H]4[C@@]5(C)C[C@@H](CC#Cc6ccccc6C)C(=O)C(C)(C)[C@@H]5CC[C@]43C)[C@@H]12 | 41.1% | 28.1 | 37.8% | 29.4% | 27.3% | 29.4% | 10.7% | 31.1% | 13.3% | 23% | 14.6% | 24.3% | 61 | 31.4% | 34.2% | 18.3% | 45% | 48% | 20.7% | 
O=C(O)c1cc(N=Nc2ccc(-c3ccc(N=Nc4c(S(=O)(=O)O)cc5ccc(Nc6ccccc6)cc5c4O)cc3)cc2)ccc1O | 93.8% | 101 | 98.7% | 81.3% | 106% | 102% | 99.4% | 101% | 97.9% | 105% | 104% | 107% | 109 | 102% | 98.4% | 103% | 106% | 104% | 89.1% | 
c1ccc(-c2n(Cc3ccc4ccccc4n3)cc[n+]2Cc2ccc3ccccc3n2)cc1 | -5.81% (active) | 70.2 | 22.1% | 76.5% | 58.7% | 96.8% | 56.1% | 28.4% |  | 25.1% | 0.454% (active) | 33.6% | 70.5 | 32.9% | 48.9% | 28.8% | 60.4% | 105% | 9.75% (active) | 33.9
COc1ccc(/C=C(/C(=O)N2CCN(Cc3ccccc3)CC2)c2cc(OC)c(OC)c(OC)c2)cc1O | 73.6% | 87.2 | 91.2% | 62.5% | 88.5% | 67.2% | 54.9% | 64.9% | 72.1% | 28% | 66.9% | 80.1% | 99.9 | 90.3% | 65.5% | 30.8% | 65.1% | 71.7% | 77.2% | 
Cc1cccc(C)c1NCc1nnc(-c2ccc(O)cc2)o1 | 104% | 90.6 | 102% | 85.5% | 104% | 98.6% | 107% | 94.8% | 108% | 119% | 95.5% | 107% | 95.5 | 99% | 114% | 99.4% | -4.35% (active) | 96.8% | 91.5% | 
Cc1nccc2c3ccc(OCc4cn(-c5ccc(Cl)cc5)nn4)cc3n(CC(C)C)c12 | 20.7% | 40.8 | 37.7% | 12.4% | 13.7% | 34.8% | 22.6% | 18% | -11.1% (active) | -14.8% (active) | -35.1% (active) | 25.2% | 44.2 | 30.5% | 24.2% | 35.3% | 38.8% | 14.1% | 14% | 
COc1cc2nc3c(=O)n(-c4ccc(C#N)cc4)cnn3c(=O)c2cc1OC | 94.4% | 93.9 | 99% | 83.6% | 104% | 100% | 113% | 143% | 91.3% | 94.1% | 115% | 108% | 93.4 | 97% | 101% | 92.9% | 90.8% | 100% | 100% | 
O=C1c2ccccc2C(=O)c2c1oc1c2c(=O)[nH]c2ccc(Cl)cc21 | 31.8% | 15.2 | -26.3% (active) | -54.9% (active) | -42.1% (active) | -14.2% (active) | 80.4% | 29% | 18.4% | 33.7% | 4.83% (active) | -27.5% (active) | 52.7 | -42% (active) | 1.64% (active) | -68.4% (active) | -7.55% (active) | 22.3% | -58.1% (active) | 
O=c1[nH]c(-c2cccc(F)c2)cc2cc(F)ccc12 | 67.4% | 39.3 | 49.3% | 55.8% | 58.5% | 47% | 21.9% | 13.6% |  | 22.5% | 22.5% | 30.2% | 48.4 | 63.4% | 26.1% | -11.9% (active) | 34.7% | 6.86% (active) | 49.8% | 40.1
COc1ccc2nc3nc4ccc[nH]c4cc3c2c1 | 108% | 67.6 | 89.7% | 61.5% | 82.2% | 76% | 94.4% | 97.5% | 93.6% | 43.6% | 82.9% | 96.6% | 115 | 92.2% | 89% | 91.8% | 92.5% | 96.1% | 38.3% | 
CN(C)CSc1nc2ccccc2s1 | 101% | 87.6 | 101% | 71.8% | 119% | 92.6% | 111% | 83.5% |  | 94.1% | 98.7% | 104% | 93.6 | 102% | 84.7% | 99.9% | 116% | 102% | 86.7% | 83.7
CC1=C(CCCOC(=O)NCCCl)C2=C(C)C3(CC3)[C@@](C)(O)C(=O)C2=C1 | 14.5% | 54.3 | 45.7% | -42.1% (active) | 9.96% (active) | 5.75% (active) | -9.87% (active) | 79.9% | 70.4% | 82.9% | 80% | 36.9% | 28.1 | 14.6% | -13.7% (active) | 2.71% (active) | 99.8% | 29.2% | 16% | 
CC(C)(C)c1nn(-c2ccccc2)c2c1COCN2Cc1ccc(Cl)cc1 | 94.1% | 98.8 | 96.7% | 85.2% | 117% | 89.1% | 85.1% | 64.5% | 68.1% | 47.2% | 10.9% | 107% | 90 | 77.2% | 92.6% | 104% | 86.2% | 94.8% | 73.6% | 
O=c1[nH]nc(-c2ccccc2)c2sc(NC(=S)Nc3ccc(Cl)cc3)nc12 | 85.5% | 83 | 103% | 84.4% | 96.5% | 102% | 86% | 99.2% |  | 91.7% | 87.8% | 89.6% | 98.6 | 91.6% | 62.3% | 97.5% | 102% | 95.3% | 59% | 94.2
O=C1c2ccccc2C(=O)c2c1oc1c2c(=O)[nH]c2ccccc21 | 76.9% | 27.4 | 70.4% | 60.4% | 97.5% | 65.7% | 104% | 20.7% | 5.55% (active) | 43.8% | 62.7% | 35.6% | 102 | -5.49% (active) | 104% | -14.8% (active) | 88.3% | 40.8% | 22.5% | 
OCCNc1nc(NCCO)nc(Nc2ccc(C3=NN(c4cc(Cl)cc(Cl)c4)C(c4ccc(C(F)(F)F)cc4)C3)cc2)n1 (centres undefined) | 45.9% | 49.4 | 59.6% | 42.2% | 33.1% | 29.6% | 67.7% | -6.5% (active) |  | 4.83% (active) | -1.42% (active) | 39.5% | 89 | 53.6% | 70.1% | 4.39% (active) | 43.6% | 55.6% | 53.5% | 41.7
